Assay results as given in article PMC5540273 (PLoS ONE, 2017).

Assays:
Conditions in all cases: concentration: 1 μM, replicates: in singlicate; n = 1
AMPK-alpha2 = tested on: T1, AMPK-alpha2
T1 construct: gene PRKAA2

ANKK1 = tested on: ANKK1
ARK5 = tested on: T2, ARK5
T2 construct: gene NUAK1

ASK1 = tested on: T3, ASK1
T3 construct: gene MAP3K5

ASK2 = tested on: T4, ASK2
T4 construct: gene MAP3K6

AURKA = tested on: AURKA
AURKB = tested on: AURKB
AURKC = tested on: AURKC
AXL = tested on: AXL
BIKE = tested on: T5, BIKE
T5 construct: gene BMP2K

BLK = tested on: BLK
BMPR1A = tested on: BMPR1A
BMPR1B = tested on: BMPR1B
BMPR2 = tested on: BMPR2
BMX = tested on: BMX
BRAF = tested on: BRAF
BRK = tested on: T6, BRK
T6 construct: gene PTK6

BRSK1 = tested on: BRSK1
BRSK2 = tested on: BRSK2
BTK = tested on: BTK
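Also: KINOMEscan kinase panel screen.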

SMILES | %Inh (AMPK-alpha2) [%] | %Inh (ANKK1) [%] | %Inh (ARK5) [%] | %Inh (ASK1) [%] | %Inh (ASK2) [%] | %Inh (AURKA) [%] | %Inh (AURKB) [%] | %Inh (AURKC) [%] | %Inh (AXL) [%] | %Inh (BIKE) [%] | %Inh (BLK) [%] | %Inh (BMPR1A) [%] | %Inh (BMPR1B) [%] | %Inh (BMPR2) [%] | %Inh (BMX) [%] | %Inh (BRAF) [%] | %Inh (BRK) [%] | %Inh (BRSK1) [%] | %Inh (BRSK2) [%] | %Inh (BTK) [%]
CN1c2ccc(CNc3ccc(F)cc3)cc2-c2c(cnn2C)S1(=O)=O | 13 | 0 | 6 | 0 | 3 | 0 | 21 | 0 | 11 | 0 | 0 | 0 | 0 | 0 | 0 | 36 | 0 | 0 | 0 | 0
CCc1ccnc(/C=C/c2n[nH]c3cc(Sc4ccccc4C(=O)NC)ccc23)c1 | 0 | 0 | 11 | 0 | 0 | 77 | 94.5 | 97.3 | 45 | 34 | 17 | 0 | 0 | 17 | 0 | 4 | 0 | 27 | 17 | 0
Cl.Oc1cccc(Nc2ccnc3cc(-c4ccncc4)ccc23)c1 [GW494601] | 0 | 43 | 9 | 0 | 0 | 23 | 43 | 32 | 21 | 7 | 99.1 | 84 | 99.9 | 30 | 28 | 76 | 90 | 14 | 4 | 46
NS(=O)(=O)c1cccc(-c2ccc3nccc(-c4cccc(S(N)(=O)=O)c4)c3c2)c1 [GW867253] | 6 | 0 | 0 | 0 | 0 | 19 | 45 | 0 | 0 | 0 | 0 | 0 | 3 | 33 | 0 | 0 | 0 | 0 | 5 | 0
O=c1cc(N2CCOCC2)nc2n(Cc3cccc(Cl)c3Cl)c(C3CC3)nn12 [GSK2358994] | 0 | 0 | 0 | 0 | 0 | 0 | 4 | 0 | 3 | 0 | 0 | 15 | 0 | 13 | 19 | 0 | 0 | 3 | 0 | 0
O=C(Nc1n[nH]c2cc(-c3cccc(F)c3)ccc12)C1CC1 [SB-735464] | 69 | 0 | 0 | 0 | 22 | 18 | 39 | 35 | 27 | 21 | 0 | 16 | 65 | 28 | 0 | 1 | 0 | 34 | 33 | 0
O=c1cc(N2CCOCC2)nc2n(Cc3cccc(F)c3)ccn12 [GSK2297430] | 21 | 0 | 7 | 0 | 6 | 0 | 0 | 32 | 14 | 26 | 32 | 0 | 0 | 0 | 12 | 6 | 23 | 0 | 0 | 0
COc1cc2ncn(-c3cc(OCc4sccc4Cl)c(C(N)=O)s3)c2cc1OC [GSK448459] | 0 | 0 | 15 | 0 | 0 | 0 | 12 | 41 | 10 | 90 | 32 | 0 | 0 | 14 | 0 | 0 | 11 | 37 | 45 | 0
Cc1ccc(NC(=O)c2ccnc(N3CCN(C)CC3)c2)cc1-c1ccc(C(=O)NCC2CC2)cc1 [GW775604] | 0 | 0 | 0 | 0 | 0 | 0 | 2 | 0 | 0 | 0 | 0 | 0 | 0 | 0 | 0 | 0 | 0 | 0 | 0 | 0
COC(=O)Nc1nc2cc(Oc3ccc(NC(=O)Nc4cc(F)ccc4F)cc3)ccc2[nH]1.Cl [GW701424] | 8 | 12 | 0 | 13 | 0 | 0 | 94.5 | 50 | 93.5 | 3 | 25 | 0 | 0 | 24 | 9 | 53 | 0 | 0 | 0 | 6
O=C1NC(=O)C(N2CCc3ccccc32)=C1c1cccc(Cl)c1 [SB-408010] | 22 | 1 | 10 | 0 | 0 | 25 | 7 | 37 | 0 | 37 | 0 | 23 | 0 | 4 | 26 | 3 | 0 | 0 | 0 | 23
